# Compounds with a hit are over-represented: about 7.6% of the library has one in this group of screens.
# MCF10A rereplic: inducers of DNA re-replication in MCF 10A breast cells; 2.9% of 350,000 active; AID 624296; MCF 10A DNA re-replication, Hoechst nuclear intensity, 48 h; Potency, µM (series often up to 46.1 µM), inactives show top-dose activity, positive = re-replication, usual class: activators; further: potency means the concentration at half of the fitted maximal effect; % of control where 0% means no effect; nearly all actives have a fitted effect of over 50% in size
# KCNH2 3.1 inh: KCNH2 3.1 (human) potassium channel inhibition | U2OS KCNH2 3.1, thallium flux FluxOr; active compounds read low | activity change, % (tested at about 1.8 µM) | 0.95% of 340,000 active;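 active means maximum activity change below -70%; inconclusive means maximum activity change from -70% to -50%; inactive means maximum activity change above -50%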;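 further: thallium influx rate constant from kinetic fluorescence after stimulation buffer; on the % scale 0 is the no-effect control and ±100 the full control effect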
#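 Thallium flux read-out: FluxOr dye with Red40 quencher in HBSS/HEPES, 45 min at RT. Rate constants from kinetic reads were normalized to positive and negative DMSO controls. Cells: U2OS virally expressing the 3.1 isoform.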
# KB-V1 MDR tox: kills drug-selected multidrug resistant KB-V1 cells | KB-V1 MDR cells viability, CellTiter-Glo, 72 h | Potency, µM (highest dose often 46.1 µM), hits mostly cytotoxic | 3.4% of 400,000 active | AID 1347076; further: potency means the concentration at half of the fitted maximal effect; on the % scale 0 is the no-effect control and ±100 the full control effect; nearly all actives have a fitted effect of over 60% in size
#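 In this primary screen, KB-V1 cells overexpressing P-gp are incubated with library compounds (lowest to highest concentration) for 72 h at 37 degrees C before a luminescent ATP viability read.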
# KCNH2 WT inh: KCNH2 (human, wildtype) channel inhibition | U2OS, BacMam KCNH2, thallium flux FluxOr; active compounds read low | 0.37% of 340,000 active | activity change, % at 1.84 µM | Q12809;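 active means maximum activity change below -70%; inconclusive means maximum activity change between -70% and -50%; inactive means maximum activity change above -50%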; further: on the % scale 0 is the no-effect control and ±100 the full control effect
#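 U2OS cells transduced with wild-type KCNH2 virus are loaded with FluxOr dye for 45 min, and thallium flux is measured in kinetic reads before and after stimulation buffer. Rate constants are normalized to DMSO controls.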
# KB-3-1 cytotox: kills parental KB-3-1 adenocarcinoma cells. Potency, µM (doses to about 46.1 µM), actives largely listed as cytotoxic. AID 1347075. 1.4% of 400,000 active. KB-3-1 viability, CellTiter-Glo ATP luminescence, 72 h; further: potency means the concentration at half of the fitted maximal effect; on the % scale 0 is the no-effect control and ±100 the full control effect; nearly all actives have a fitted effect of over 60% in size
#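 Viability of parental KB-3-1 cells, measured by CellTiter-Glo luminescence, followed a 72 h incubation at 37 °C with pinned compounds in phenol-red-free DMEM containing 10% FBS.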
# SW480 rereplic: inducers of DNA re-replication in SW480 colon cancer cells. SW480 DNA re-replication, Hoechst DNA content imaging, 48 h. Potency, µM (series often up to 46.1 µM), for inactives: at the top dose re-replication activation, usual class: activators. 1.8% of 340,000 active; further: potency means the concentration at half of the fitted maximal effect; % of control where 0% means no effect; nearly all actives have a fitted effect of over 55% in size
#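 Image-based DNA-content assay: after two days of treatment, nuclei were labelled with the DNA dye Hoechst and imaged, and hits were compounds raising the count of nuclei showing high fluorescence intensity.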
# An asterisk follows results filed as active; i = inactive; ? = inconclusive; . = no result given; ! = not active in a repeat; [ ] = dose if it differs, or a comment. Unless noted, the call rests on the fitted dose curve; in most records, active means well fitted curve in the direction sought with a large enough effect; inconclusive means small, poorly fitted or top-dose-only effect, or another doubt; inactive means no such curve, though single readings can be large; an effect the other way counts as inactive or inconclusive.
SMILES,MCF10A rereplic,KCNH2 3.1 inh,KB-V1 MDR tox,KCNH2 WT inh,KB-3-1 cytotox,SW480 rereplic
c1cnc2c(SCc3ccc(-c4nnco4)cc3)cccc2c1,3.9%,-4.7,14.6µM*,-14.5,i,?
CCCCNc1c(-c2ccc(SC3CCCCC3)cc2)nc2cnccn12,?,31.3,37.2µM*!,-10.2,i,?
O=C(Nc1ccc2c(c1)OCO2)c1ccc(NC2CC2)c([N+](=O)[O-])c1,?,-2.1,14.6µM*,-1.2,?,?
Cc1cc(Br)ccc1NC(=O)CCS(=O)(=O)c1cccc2nsnc12,.,.,i,.,i,.
CCOC(=O)C1CCN(S(=O)(=O)c2ccc(-n3cnnn3)c(C)c2)CC1,11.6µM*,0.0,i,30.0,i,?
O=C(Cc1ccc(F)cc1)Nc1cccc(-c2cn3c(n2)SCC3)c1,11.7%,6.8,18.4µM*,5.6,i,-2.2%
Cc1ccc(C)c(S(=O)(=O)N2CCN(C(C(=O)Nc3ccc(F)cc3)c3ccccc3)CC2)c1 (stereo unspecified),4.7%,-85.7*,i,5.7,i,13.5%
CC(C)(C)OC(=O)[C@H](Cc1ccccc1)NC(=O)c1nc[nH]c1C(=O)NCc1ccccc1,?,-107.0*,i,0.0,?,0.2%
COC(=O)c1sc(S(=O)(=O)N2CCC(C)CC2)c(C(=O)OC)c1C,-185.4%[0.0737 µM],0.9,i,-3.2,i,-3.0%
NS(=O)(=O)c1ccc(CCNC(=O)c2cc3ccccc3oc2=O)cc1,-2.5%,-12.0,i,9.8,i,-8.0%
O=C(NCCCCc1ccccc1)c1cccc(NC(=O)C2CCCC2)c1,6.8%,.,i,-3.1,i,-0.8%
O=C(Cn1ncc2c3ccccc3n(Cc3ccccc3F)c2c1=O)NCc1ccccc1Cl,.,.,i,.,i,.
COc1ccccc1CNS(=O)(=O)c1ccc(S(=O)(=O)NC2CC2)cc1,-9.0%,3.9,i,0.3,i,?
CCCCNc1c(-c2ccc(OC)c(SC3CCCCC3)c2)nc2ccc(Cl)cn12,20.6µM*,7.0,i,2.3,i,11.4%
CC(=O)Nc1cccc(NC(=O)c2cc(-c3cccnc3)nc3ccc(Cl)cc23)c1,?,1.9,i,7.2,i,-0.7%
Cc1c(N/C(=N/S(=O)(=O)c2ccccc2)c2ccc(Cl)cc2)c(=O)n(-c2ccccc2)n1C,-6.2%,-11.0,23.1µM*,15.4,i,-137.9%
CCN(C(=O)C(C)N1C(=O)/C(=C/c2ccco2)SC1=S)C1CCS(=O)(=O)C1 (stereo unspecified),24.4%,-13.8,i,-23.0,?,4.11µM*
Cc1cccc(C)c1N(CC(=O)N1CCN(c2ccccc2F)CC1)S(C)(=O)=O,0.651µM*,-1.7,i,-0.2,i,-6.5%
O=[N+]([O-])c1ccc(NC(c2ccccc2)c2ccc3cccnc3c2O)cc1 (stereo unspecified),?,-70.8*,?,-11.9,4.61µM*,0.82µM*
CN1CCN(Cc2cccc(Oc3ccc(Cl)cc3)c2)CC1,-1.8%,-37.8,i,-2.8,i,0.5%
CC(=O)c1ccc(N2CCN(c3ncnc4onc(-c5ccc(Cl)cc5)c34)CC2)cc1,.,.,i,.,i,.
COC(=O)C1CSC(C)(C)C(=O)N1 (stereo unspecified),0.92µM*,-37.4,i,-15.6,i,-41.3%
O=c1cc(CN2CCN(c3ccccc3)CC2)c2cc(O)c(-c3ccccc3)cc2o1,?,-10.9,?,2.2,?,?
Cc1cccc(N(CC(=O)N2CCN(c3ccccc3F)CC2)S(C)(=O)=O)c1,-2.2%,-84.5*,i,-1.9,i,-0.5%
COc1cc2c(cc1CNC[C@H]1O[C@@H](n3ccc(N)nc3=O)[C@H](O)[C@@H]1O)OCO2,.,2.3,i,-7.1,?,.
SMILES,MCF10A rereplic,KCNH2 3.1 inh,KB-V1 MDR tox,KCNH2 WT inh,KB-3-1 cytotox,SW480 rereplic
COc1ccc(NC(=O)CN(C)CC(=O)NCc2ccc(C)cc2)cc1,-1.5%,11.7,i,-25.5,i,-2.3%
COc1cccc(NC(=O)[C@@H]2CCCN2C(=O)C2CCN(S(=O)(=O)c3ccc(C)cc3)CC2)c1,7.6%,0.9,18.4µM*,-3.5,i,15.8%
CCOc1ccc(CCNC(=O)c2cc(S(=O)(=O)N3CCOCC3)ccc2C)cc1OCC,2.6%,13.1,?,-13.0,i,-3.2%
COc1ccc(N2CCN(C(=O)CNC(=O)Cc3ccc(Cl)cc3)CC2)cc1,?,-3.3,10.3µM*,4.0,14.6µM*,?
O=c1c2ccccc2[nH]c2ccc(F)cc12,9.2µM*,7.9,i,-14.7,i,16.4µM*
Cc1nnc(SCc2cc(=O)[nH]c(/N=C(\N)Nc3ccccc3)n2)s1,18.4µM*,-24.4,?,0.4,?,?
COc1ccc(NC(=O)CN(C)C(=O)C2=NN(c3ccccc3)C(=O)CC2)cc1,9.8%,-0.9,i,-17.6,i,1.3%
CCc1ccc(C2Sc3ccccc3NC3=C2C(=O)c2ccccc23)cc1 (stereo unspecified),.,.,?,.,i,.
Cc1cc(=O)oc2c(C)c(OCC(=O)N3CCN(c4cccc(Cl)c4)CC3)ccc12,2.8%,4.0,i,4.7,i,-10.5%
O=C1c2ccccc2C(=O)N1CSc1nnc(Nc2ccccc2)s1,-5.1%,-105.0*,i,-1.2,i,-4.5%
O=c1n2c(c(O)n1C1CCCCC1)C(c1ccccc1)=Nc1ccccc1C2,.,.,16.4µM*,.,i,.
CN1C(=O)C2(Nc3ccccc3-c3nc4ccccc4n32)c2ccccc21 (stereo unspecified),1.6%,-10.7,?,0.2,i,-6.8%
COc1ccc(C(=O)NCc2cc(C)nc3ccccc23)cc1,?,8.1,i,-1.5,18.4µM*,?
Cc1cc(=O)oc(C)c1C(=O)OCC(=O)c1ccccc1,4.6%,3.7,i,-6.3,i,7.7%
N#Cc1cnn(-c2ccc([N+](=O)[O-])cc2[N+](=O)[O-])c1N,.,2.4,?,-4.0,18.4µM*,.
CC1CCCC(C)N1C(=O)CSc1nnc(COc2cccc3cccnc23)o1 (stereo unspecified),?,-16.6,?,6.8,i,4.11µM*
COCCN(C(=O)Cc1coc2cc(C)c(C)cc12)c1c(N)n(Cc2ccccc2)c(=O)[nH]c1=O,-2.3%,-4.3,i,-9.3,i,-1.6%
COc1ccc(CCn2c(Br)nc3c2c(=O)[nH]c(=O)n3C)cc1,15.9%,15.9,4.11µM*,-6.4,5.17µM*,?
C=CCN=C1CC(C)(C)C(C(=O)OC)C(O)=C1C(=O)CCC (stereo unspecified),0.8%,-5.5,i,0.4,i,-19.3%
CC(=O)c1cc(C#N)c(SCc2ccc([N+](=O)[O-])cc2)nc1C,0.3%,-28.2,i,0.0,i,11.5%
CN(Cc1nc2ccccc2c(=O)[nH]1)Cc1nc2ccsc2c(=O)[nH]1,1.1%,1.4,i,-7.6,i,20.6µM*
CCn1c(=O)cc(SCC(=O)NCc2ccc(OC)cc2OC)c2ccccc21,.,.,i,.,i,.
COc1ccc(S(=O)(=O)NCc2ccccn2)cc1NC(=O)c1ccccc1F,13µM*,8.8,1.84µM*,-1.0,1.46µM*,5.8µM*
CN(C(=O)c1ccc2ccccc2c1)c1ccccn1,-1.7%,-20.2,i,14.4,i,-1.7%
